Measurements published in PubChem BioAssay (NCI).
About 79,000 compounds went through this panel and 15% of them were active in at least one assay; those are over-represented in the sample as a whole. The source made the active and inactive calls. No stated cut-off is given here; in the data, active means growth inhibition above about 70%; inactive means the rest.

Assay: NCI Yeast Anticancer Drug Screen. Data for the mlh1 rad18 strain (AID 175)
Settings: S. cerevisiae mlh1 rad18 strain growth inhibition; at 5.0 µM (retest, dose inferred, filed as 0.5); stronger effect = higher value
How it was run: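 Read-out is yeast growth inhibition, calculated against vehicle-only controls. The compound was applied to a strain engineered with DNA damage repair alterations.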

Row | Structure (SMILES) | growth inhibition
1 | CC(=O)Sc1ccc(Br)cc1 | -2% (inactive)
2 | CC(C)OCc1cccc2ccnc(COC(C)C)c12 | 28% (inactive)
3 | Nc1ccc2c(c1)C(=O)c1ccccc1-2 | 2% (inactive)
4 | O=C1Nc2ccc([N+](=O)[O-])c3c([N+](=O)[O-])ccc1c23 | 47% (inactive)
5 | Cc1ccc(NC(=O)Oc2ccc(C(C)(C)C)cc2Br)cc1NC(=O)Oc1ccc(C(C)(C)C)cc1Br | 4% (inactive)
6 | O=C1C(Cl)=C(Nc2ccc(S(=O)(=O)O)cc2)C(=O)c2ccccc21 | 26% (inactive)
7 | N/C(=N\OC(=O)Nc1ccccc1)c1ccccc1 | 4% (inactive)
8 | O=C1c2ccccc2C(=O)c2cc(N3C(=O)C=CC3=O)ccc21 | 47% (inactive)
9 | CCCCN=C(c1ccc(O)cc1)c1ccc(OC)cc1O | -4% (inactive)
10 | Cc1ccc(S(=O)(=O)c2cc(O)c(O)c3ccc(Br)cc23)cc1 | 9% (inactive)
11 | CC(C)(C)NC(=S)N/N=C/c1cc(Cl)cc(Cl)c1O | 74% (active)
12 | Oc1ccc2c(c1)OCC1c3ccccc3OC21 (stereo not given) | 50% (inactive)
13 | OCCSC(=S)Nc1ccc(Cl)c(Cl)c1 | 85% (active)
14 | CCCC[N-]CC(O)C[NH-].O=C(O)CC(=O)O.[Pt+2] (stereo not given) | 0% (inactive)
15 | N=C(N)c1cccc(-c2ccc(-c3ccccc3)o2)c1 | -11% (inactive)
16 | C#CC(CC(C)C)(CC(C)C)OC(=O)Nc1ccccc1 | -6% (inactive)
17 | CCCCOc1ccc(-c2c(COC(=O)NC)c(COC(=O)NC)c(C)n2C)cc1 | 20% (inactive)
18 | O=C(Nc1cccc2ccccc12)OCCCCCCl | -16% (inactive)
19 | C=CCOc1ccc(/C=N/NC(N)=S)cc1 | 10% (inactive)
20 | Fc1ccc2[nH]ccc2c1 | -19% (inactive)

Row | Structure (SMILES) | growth inhibition
21 | C=C1C(=O)[C@]23C[C@H]1CC[C@H]2[C@@]12CO[C@@H](O)[C@@H]1C(C)(C)[C@@H](O)C[C@@H]2OC3=O | -1% (inactive)
22 | N#Cc1ccc([N+](=O)[O-])cc1C#N | -135% (inactive)
23 | N=C(N)c1ccc(Oc2ccc(Oc3ccc(C(=N)N)cc3)cc2)cc1 | 57% (inactive)
24 | CCC=Nc1c(O)cc(-c2ccccc2)n(C)c1=O | 47% (inactive)
25 | COc1ccc(CN2CCCN(Cc3ccc(OC)cc3OC)C2c2cc(Cl)ccc2O)c(OC)c1 | 17% (inactive)
26 | CCN(CC)c1ccc(/C=C2/C[N+](C)(C)C/C(=C/c3ccc(N(CC)CC)cc3)C2=O)cc1 | -6% (inactive)
27 | O=P1(Cc2ccccc2)c2ccccc2-c2ccccc21 | 4% (inactive)
28 | CN(C)CCCNc1cc(O)c2c(c1O)C(=O)c1ccccc1C2=O | 16% (inactive)
29 | CCCCC#CC(=O)OCCCCC | -2% (inactive)
30 | CCCCCCN(CCCCCC)CCC(=O)c1ccc2cc(Cl)c3ccccc3c2c1 | 17% (inactive)
31 | CC(C)C1=C2CCC3(C)C(CCC4C5C6OCC5(CCC6(C)C)CCC43C)C2(C)CC1 (stereo not given) | 17% (inactive)
32 | O=C(CC(O)(CC(=O)OCc1ccccc1)C(=O)OCc1ccccc1)OCc1ccccc1 | 3% (inactive)
33 | CCc1c(C)[nH]c2c([N+](=O)[O-])cccc12 | 1% (inactive)
34 | CSc1ncc2c(n1)-c1ccccc1OC2NC1CC1 (stereo not given) | 18% (inactive)
35 | CC(C)c1cc(O)c2c(c1O)C1CC3C(C)(C)CCC[C@]23C(=O)O1 (stereo not given in full) | 3% (inactive)
36 | O=C1C(=O)c2cc(Br)cc([N+](=O)[O-])c2-c2ccc(Br)cc21 | 89% (active)
37 | NSc1ccccn1 | 4% (inactive)
38 | CCCCCCCCCCCCOC(=O)C[n+]1cccc(C(=O)Nc2ccccc2)c1 | 99% (active)
39 | NC(=S)SCCC(=O)O | -16% (inactive)
40 | O=C(O)Cc1ccc2c3c(cccc13)CC2 | 27% (inactive)

Same assay, conditions: S. cerevisiae mlh1 rad18 strain growth inhibition; at 50.0 µM (retest, dose inferred, filed as 5.0); stronger effect = higher value

Row | Structure (SMILES) | growth inhibition
41 | CC(=O)Sc1ccc(Br)cc1 | 76% (active)
42 | CC(C)OCc1cccc2ccnc(COC(C)C)c12 | 50% (inactive)
43 | Nc1ccc2c(c1)C(=O)c1ccccc1-2 | 25% (inactive)
44 | O=C1Nc2ccc([N+](=O)[O-])c3c([N+](=O)[O-])ccc1c23 | 94% (active)
45 | Cc1ccc(NC(=O)Oc2ccc(C(C)(C)C)cc2Br)cc1NC(=O)Oc1ccc(C(C)(C)C)cc1Br | 53% (inactive)
46 | O=C1C(Cl)=C(Nc2ccc(S(=O)(=O)O)cc2)C(=O)c2ccccc21 | 99% (active)
47 | N/C(=N\OC(=O)Nc1ccccc1)c1ccccc1 | 76% (active)
48 | O=C1c2ccccc2C(=O)c2cc(N3C(=O)C=CC3=O)ccc21 | 80% (active)
49 | CCCCN=C(c1ccc(O)cc1)c1ccc(OC)cc1O | 22% (inactive)
50 | Cc1ccc(S(=O)(=O)c2cc(O)c(O)c3ccc(Br)cc23)cc1 | 97% (active)
51 | CC(C)(C)NC(=S)N/N=C/c1cc(Cl)cc(Cl)c1O | 87% (active)
52 | Oc1ccc2c(c1)OCC1c3ccccc3OC21 (stereo not given) | 88% (active)
53 | OCCSC(=S)Nc1ccc(Cl)c(Cl)c1 | 99% (active)
54 | CCCC[N-]CC(O)C[NH-].O=C(O)CC(=O)O.[Pt+2] (stereo not given) | -7% (inactive)
55 | N=C(N)c1cccc(-c2ccc(-c3ccccc3)o2)c1 | 85% (active)
56 | C#CC(CC(C)C)(CC(C)C)OC(=O)Nc1ccccc1 | 95% (active)
57 | CCCCOc1ccc(-c2c(COC(=O)NC)c(COC(=O)NC)c(C)n2C)cc1 | 96% (active)
58 | O=C(Nc1cccc2ccccc12)OCCCCCCl | 93% (active)
59 | C=CCOc1ccc(/C=N/NC(N)=S)cc1 | 90% (active)
60 | Fc1ccc2[nH]ccc2c1 | 44% (inactive)

Row | Structure (SMILES) | growth inhibition
61 | C=C1C(=O)[C@]23C[C@H]1CC[C@H]2[C@@]12CO[C@@H](O)[C@@H]1C(C)(C)[C@@H](O)C[C@@H]2OC3=O | 11% (inactive)
62 | N#Cc1ccc([N+](=O)[O-])cc1C#N | 98% (active)
63 | N=C(N)c1ccc(Oc2ccc(Oc3ccc(C(=N)N)cc3)cc2)cc1 | 90% (active)
64 | CCC=Nc1c(O)cc(-c2ccccc2)n(C)c1=O | 94% (active)
65 | COc1ccc(CN2CCCN(Cc3ccc(OC)cc3OC)C2c2cc(Cl)ccc2O)c(OC)c1 | 97% (active)
66 | CCN(CC)c1ccc(/C=C2/C[N+](C)(C)C/C(=C/c3ccc(N(CC)CC)cc3)C2=O)cc1 | 96% (active)
67 | O=P1(Cc2ccccc2)c2ccccc2-c2ccccc21 | 99% (active)
68 | CN(C)CCCNc1cc(O)c2c(c1O)C(=O)c1ccccc1C2=O | 98% (active)
69 | CCCCC#CC(=O)OCCCCC | -4% (inactive)
70 | CCCCCCN(CCCCCC)CCC(=O)c1ccc2cc(Cl)c3ccccc3c2c1 | 91% (active)
71 | CC(C)C1=C2CCC3(C)C(CCC4C5C6OCC5(CCC6(C)C)CCC43C)C2(C)CC1 (stereo not given) | 45% (inactive)
72 | O=C(CC(O)(CC(=O)OCc1ccccc1)C(=O)OCc1ccccc1)OCc1ccccc1 | -9% (inactive)
73 | CCc1c(C)[nH]c2c([N+](=O)[O-])cccc12 | 27% (inactive)
74 | CSc1ncc2c(n1)-c1ccccc1OC2NC1CC1 (stereo not given) | 12% (inactive)
75 | CC(C)c1cc(O)c2c(c1O)C1CC3C(C)(C)CCC[C@]23C(=O)O1 (stereo not given in full) | 68% (inactive)
76 | O=C1C(=O)c2cc(Br)cc([N+](=O)[O-])c2-c2ccc(Br)cc21 | 97% (active)
77 | NSc1ccccn1 | 85% (active)
78 | CCCCCCCCCCCCOC(=O)C[n+]1cccc(C(=O)Nc2ccccc2)c1 | 99% (active)
79 | NC(=S)SCCC(=O)O | -4% (inactive)
80 | O=C(O)Cc1ccc2c3c(cccc13)CC2 | 91% (active)
